The list is not random: actives were taken first. Their share in the collection is about 7.4%.
MITF inhib: inhibitors of MITF. AID 2240. TRPM1 promoter luciferase, luminescence, 24 h. inhibition, % (test concentration not listed). 37,000 tested, 0.28% active; in the data active = inhibition above about 85%; inconclusive = no clear call, values can overlap the other calls; inactive = below about 68%;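 also: human melanocyte line stably carrying TRPM1 promoter luciferase reporter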
YB-1 expression: YB-1 expression inhibition; delta delta Cp (YB-1 minus CDIP) (concentration not given with the values); 30,000 tested, 0.37% active; U2OS, qRT-PCR YB-1 vs CDIP delta delta Cp, 16 h; active compounds read high; zero = DMSO, each unit about twofold; AID 434959;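 active = delta delta Cp rounded down to an integer at or above 3, about 3 SD of DMSO wells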;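 also: higher means less YB-1 transcript or more CDIP transcript relative to DMSO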
PD-1 reversal: reversal of PD-1 mediated T-cell inhibition; 29,000 tested, under 10 active; activation, % (concentration not given with the values); AID 2316; primary human CD4 T cells, PD-L1 beads, CellTiter-Glo 96 h; call rule not given here
Shh pathway inh: Sonic Hedgehog pathway inhibition | Shh-LIGHT2 Gli-luciferase reporter, 30 h | inhibition, % (concentration not given with the values) | 22,000 tested, 2.1% active | AID 2313;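 active = mean inhibition across valid replicates above about 65%, limit read from the data; inconclusive = mean under the limit, yet half or more replicates past it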;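 also: pathway switched on by Shh-conditioned medium diluted 1 in 25 in low serum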
NOMO-1 viab: STK33 inhibitor candidate reducing NOMO-1 cell viability; inhibition, % (test concentration not listed); 37,000 tested, 7.5% active; NOMO-1 AML viability, CellTiter-Glo luminescence, 72 h; in the data active = inhibition above about 80%; inconclusive = no clear call, values can overlap the other calls
Each line names hits and unclear results; the compound was inactive in the other large screens; ! = a repeat was not active.

Cc1ccc(C(=O)CCNc2ccc3c(c2)oc2ccccc23)o1	none (no result: YB-1 expression, Shh pathway inh)
C[C@H](CO)N1C[C@H](C)[C@H](CN(C)Cc2ccc(-c3ccccc3)cc2)Oc2c(NC(=O)Nc3ccc4c(c3)OCO4)cccc2C1=O	NOMO-1 viab 120
CN1/C(=C2/SC(=S)N(c3ccccc3)C2=O)Sc2ccccc21	none
COc1cccc(-c2cc(=O)c3cc(OC)ccc3o2)c1	MITF inhib 93 (no result: PD-1 reversal)
CC(=O)c1cccc(NC(=O)C(C)NS(=O)(=O)c2ccc(Cl)cc2)c1 (configuration not stated)	none (no result: YB-1 expression, Shh pathway inh)
O=C(Nc1ccccc1C(=O)OCc1ccc([N+](=O)[O-])cc1)c1ccco1	none (no result: YB-1 expression, Shh pathway inh)
S=C(NCC1CC1)Nc1ccc2[nH]ccc2c1	none
Cc1ccc(-n2c(SCC(=O)Nc3cccc(C)c3C)nnc2-c2ccncc2)cc1C	none (no result: YB-1 expression, Shh pathway inh)
C[C@H](CO)N1C[C@H](C)[C@H](CN(C)C(=O)Nc2ccc(C(F)(F)F)cc2)Oc2c(NC(=O)NC3CCCCC3)cccc2C1=O	NOMO-1 viab 106
C[C@H]1CN([C@@H](C)CO)C(=O)Cc2cc(NC(=O)Cc3cn(C)c4ccccc34)ccc2O[C@@H]1CN(C)Cc1ccc(-c2ccccc2)cc1	NOMO-1 viab 122
C/C(CCc1oc2ccccc2c1-c1ccc(C)o1)=N\O	NOMO-1 viab 108 (no result: Shh pathway inh)
CC1CC(=O)c2c(ccc3c2C(=O)c2cccc(O)c2C3O)C1 (configuration not stated)	NOMO-1 viab 118
COc1ccc(NC(=O)c2cc(S(=O)(=O)Nc3ccc(OC)cc3)c(Cl)cc2Cl)cc1	none (no result: YB-1 expression, PD-1 reversal, Shh pathway inh)
COc1cccc(C(=O)COc2cccc(NC(=O)c3ccc(Cl)c(Cl)c3)c2)c1	none (no result: YB-1 expression, PD-1 reversal, Shh pathway inh)
CC(C)(C)c1ccc(S(=O)(=O)CC(O)CSc2nc3c(cc2C#N)CCCC3)cc1 (configuration not stated)	none (no result: YB-1 expression, Shh pathway inh)
C[C@H]1CN([C@@H](C)CO)C(=O)Cc2cc(NC(=O)Cc3cn(C)c4ccccc34)ccc2O[C@H]1CN(C)Cc1ccc(Oc2ccccc2)cc1	NOMO-1 viab inconclusive
Cc1ccc2cccc(S(=O)(=O)N3CCC(C(=O)O)CC3)c2n1	none (no result: YB-1 expression, Shh pathway inh)
CNC(=O)c1c(N)sc2c1CCCCC2	NOMO-1 viab 126
CC/C(=C(\c1ccccc1)c1ccc(OCCN(C)C)cc1)c1ccccc1	NOMO-1 viab 96!
Cc1ccc(C)c(NC(=O)CSc2nnc(-c3ccc(N)cc3)n2C)c1	none (no result: YB-1 expression, Shh pathway inh)
C[C@@H]1CN([C@H](C)CO)C(=O)Cc2cc(NC(=O)Cc3cn(C)c4ccccc34)ccc2O[C@@H]1CN(C)Cc1ccc(Cl)c(Cl)c1	NOMO-1 viab 95
C[C@H]1CN([C@@H](C)CO)C(=O)c2cc(NC(=O)Cc3ccccc3)ccc2O[C@H]1CN(C)Cc1ccc(C(=O)Nc2ccccc2N)cc1	NOMO-1 viab 108 (no result: Shh pathway inh)
CCOc1ccc(Oc2nc(N3CCOCC3)nc(N3CCOCC3)n2)nn1	none (no result: YB-1 expression, Shh pathway inh)
COC(=O)c1sc2nc(-c3ccccc3)nc(Nc3nc(C)cc(C)n3)c2c1C	none (no result: YB-1 expression, Shh pathway inh)
C[C@@H]1CCCCO[C@@H](CN(C)Cc2ccc(Cl)c(Cl)c2)[C@@H](C)CN([C@H](C)CO)C(=O)c2cc(NC(=O)NC3CCCCC3)ccc2O1	NOMO-1 viab 112 (no result: Shh pathway inh)
CCOC(=O)c1ccc2nc(C(F)(F)F)nc(N3CCCCC3)c2c1	none (no result: Shh pathway inh)
C/C(=C\Cc1c(O[C@@H]2O[C@H](CO)[C@@H](O)[C@H](O)[C@H]2O)ccc2ccc(=O)oc12)CO	none (no result: MITF inhib, PD-1 reversal, NOMO-1 viab)
O=C(NCC(O)c1ccccc1)c1ccc(Cl)c(S(=O)(=O)N2CCOCC2)c1 (configuration not stated)	none (no result: YB-1 expression, Shh pathway inh)
C[C@H]1CN([C@@H](C)CO)C(=O)c2cccc(NC(=O)Nc3ccc4c(c3)OCO4)c2O[C@H]1CN(C)Cc1ccccc1	none
C[C@H](CO)N1C[C@H](C)[C@H](CN(C)Cc2ccc(C(=O)Nc3ccccc3N)cc2)Oc2ccc(NS(=O)(=O)c3ccc(Cl)cc3)cc2CC1=O	NOMO-1 viab 141 (no result: Shh pathway inh)
C[C@@H]1CN([C@@H](C)CO)C(=O)Cc2cc(NC(=O)Nc3ccc(C(F)(F)F)cc3)ccc2O[C@@H]1CN(C)C(=O)Nc1ccc(F)cc1	NOMO-1 viab 115.1
C[C@@H]1CN([C@@H](C)CO)C(=O)c2cc(NC(=O)Cc3ccccc3)ccc2O[C@H]1CN(C)Cc1ccc(C(=O)Nc2ccccc2N)cc1	NOMO-1 viab inconclusive (no result: Shh pathway inh)
CC(C)NC(=O)Nc1ccc2c(c1)CC(=O)N([C@H](C)CO)C[C@H](C)[C@H](CN(C)C(=O)Nc1ccc(F)cc1)O2	Shh pathway inh 77.2 (no result: PD-1 reversal)
CNC(=O)c1ccccc1S(=O)c1cccc2cccc(C(=O)O)c12 (configuration not stated)	none
O=S1(=O)CCC(N(S(=O)(=O)c2ccc(F)cc2)S(=O)(=O)c2ccc(Cl)cc2)C1 (configuration not stated)	none
C[C@@H]1CN([C@@H](C)CO)C(=O)c2cccc(NC(=O)Nc3ccc4c(c3)OCO4)c2O[C@@H]1CN(C)C(=O)Nc1ccc2c(c1)OCO2	none
C[C@@H]1CN([C@@H](C)CO)C(=O)c2cc(NC(=O)Cc3ccccc3)ccc2O[C@@H]1CN(C)Cc1ccc(C(=O)Nc2ccccc2N)cc1	NOMO-1 viab 109 (no result: Shh pathway inh)
C[C@H](CO)N1C[C@H](C)[C@H](CN(C)Cc2ccc(Cl)c(Cl)c2)Oc2c(NS(=O)(=O)c3ccc(F)cc3)cccc2C1=O	Shh pathway inh 86, NOMO-1 viab 91
S=C(NCc1ccccc1Cl)NC12CC3CC(CC(C3)C1)C2	Shh pathway inh inconclusive, NOMO-1 viab 115
C=C1C(=O)O[C@@H]2[C@H]3C(=C)[C@@H](O[C@@H]4O[C@H](CO)[C@@H](O)[C@H](O)[C@H]4O)C[C@H]3C(=C)C[C@@H](O)[C@@H]12	none
COc1ccc(NC(=O)Nc2ccc3c(c2)C(=O)N([C@@H](C)CO)C[C@H](C)[C@@H](CN(C)Cc2ccc(-c4ccccc4)cc2)O3)cc1	NOMO-1 viab 81.9 (no result: Shh pathway inh)
CC(C)(C)C(=O)Nc1ccc2c(c1)C(=O)C(=O)c1ccccc1-2	MITF inhib 97, Shh pathway inh 88, NOMO-1 viab 98 (no result: YB-1 expression)
C[C@@H]1CN([C@H](C)CO)C(=O)c2cccc(N(C)C)c2O[C@H]1CN(C)Cc1ccc2c(c1)OCO2	none (no result: PD-1 reversal)
CN(C1CCCCC1)S(=O)(=O)c1cc(Cl)ccc1Cl	none
CCCCN1C(=O)C(O)(CC(=O)c2ccco2)c2cc(Br)ccc21 (configuration not stated)	NOMO-1 viab 113 (no result: YB-1 expression, PD-1 reversal, Shh pathway inh)
O=C(O)CC1CCC(CC(O)/C=C\C/C=C\CCCCCO)O1 (configuration not stated)	NOMO-1 viab 116.8
C=C1C(=O)O[C@H]2[C@H]1[C@@H](OC(=O)/C(C)=C\C)C(OC(C)=O)/C(C(=O)OC)=C\CC[C@@]1(C)O[C@H]21 (some centres not stated)	NOMO-1 viab 109
C=C(C(=O)O[C@H]1C/C=C(/C)C[C@H](O)[C@H]2[C@H](C)C(=O)O[C@@H]2/C=C\1C)[C@@H]1CCC(=C)[C@@H]2C[C@H](O[C@@H]3O[C@H](COC(=O)CC(=O)O)[C@@H](O)[C@H](O)[C@H]3O)C(=C)[C@@H]2C1	NOMO-1 viab 105
COc1ccc(NC(=O)Nc2ccc3c(c2)C(=O)N([C@H](C)CO)C[C@H](C)[C@H](CN(C)Cc2ccc(Cl)c(Cl)c2)OCCCC[C@@H](C)O3)cc1	NOMO-1 viab 98
COC(=O)C1=C(C)NC(C)=C(C(=O)OCCN(C)Cc2ccccc2)C1c1cccc([N+](=O)[O-])c1 (configuration not stated)	NOMO-1 viab 142!
COc1ccc(NC(=O)C(C)Oc2ccccc2)cc1NC(=O)c1ccco1 (configuration not stated)	none (no result: YB-1 expression, Shh pathway inh)
Cc1ccc(NC(=O)CSC2CC(=O)N(c3ccc(Br)cc3)C2=O)cc1Cl (configuration not stated)	none (no result: YB-1 expression, Shh pathway inh)

Assay outcomes from PubChem BioAssay.
